# Reference: PubChem BioAssay (NCI)
# About 83,000 compounds went through this panel and 20% of them were active in at least one assay; those are over-represented in the sample as a whole.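 48-hour exposure, single concentration, 96-well plates; percent growth endpoint where 0 means no net growth. Active: below 10.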 A number with no mark means an inactive call. Activity calls are given as the source filed them.
# Columns and labels:
# Experiment in all cases: NCI-60 one-dose screen, 48 h (100 = growth as untreated, 0 = no growth, -100 = all killed)
# Conditions in all cases: 10 µM unless noted
# [1] = system: NCI-H23 lung
# [2] = system: NCI-H226 lung
# [3] = system: NCI-H322M lung
# [4] = system: HOP-62 NSCLC
# [5] = system: NCI-H460 lung
# [6] = system: HOP-92 NSCLC
# [7] = system: NCI-H522 lung
# [8] = system: A549/ATCC NSCLC
# [9] = system: 786-0 renal
# [10] = system: COLO 205 colon
# [11] = system: DU-145 prostate
# [12] = system: MALME-3M melanoma
# [13] = system: MDA-MB-231 breast
# [14] = system: RXF 393 renal
# [15] = system: SF-268 CNS
# [16] = system: SF-295 CNS
# [17] = system: SF-539 CNS
# [18] = system: UACC-257 melanoma
# [19] = system: M14 melanoma
# [20] = system: K-562 leukemia
SMILES,growth [1],growth [2],growth [3],growth [4],growth [5],growth [6],growth [7],growth [8],growth [9],growth [10],growth [11],growth [12],growth [13],growth [14],growth [15],growth [16],growth [17],growth [18],growth [19],growth [20]
O=C(Cn1cc(CN2C(=O)c3ccccc3S2(=O)=O)nn1)Nc1ccc([N+](=O)[O-])cc1Cl,90%,91.8%,94.5%,101%,102%,107%,101%,106%,105%,103%,105%,101%,90%,110%,100%,108%,101%,98.6%,106%,–
Cc1cc2c(cc1C)NC1=C(N2)OC(c2c3ccccc3cc3ccccc23)C1=O (stereo unspecified),15.2%,52%,45.9%,31.9%,2.12% (active),71.9%,-5.18% (active),26.7%,29.9%,-40.7% (active),16.7%,13.9%,–,24.2%,39.3%,-1.93% (active),-21.9% (active),65.5%,10%,9.62% (active)
N#Cc1ccc(NC(=O)Nc2ccc(Cc3ccc(NC(=O)Nc4ccc(C#N)cc4)cc3)cc2)cc1,-4.62% (active),37.7%,63.3%,50.2%,17.2%,46.8%,28.2%,41.3%,49.3%,29.5%,40.5%,27.5%,–,51.4%,44.5%,12.1%,50.7%,26.3%,37.2%,11.5%
Oc1ccc(Nc2nccc(-c3ccc4ccccc4c3)n2)cc1,30.7%,60.9%,44.4%,36.9%,14.8%,89.5%,30.9%,14.1%,40.1%,98%,55.5%,59.8%,30.5%,60.3%,47.4%,61.4%,37%,26.7%,11.1%,–
Cn1cc(-c2ccc(-c3cn(C)c4ncccc34)[nH]2)c2cccnc21,70.7%,88.8%,86.1%,66.5%,97.8%,-4.05% (active),-77.3% (active),84.2%,99%,-23.6% (active),94.2%,86.5%,63.8%,10.6%,45.9%,86.3%,–,64.6%,76.2%,–
C/C=C/C(N)=O,96.9%,93.4%,93.4%,109%,102%,91.1%,104%,106%,–,107%,106%,99.7%,108%,108%,104%,106%,101%,108%,95.5%,109%
CCCCCCCCCc1cc(CN2CCCCC2)c(O)c(CN2CCCCC2)c1,39.4%,75.9%,88.4%,78.4%,49.1%,12.7%,49.2%,61.9%,–,64.3%,66.4%,75.1%,30.9%,78.3%,71.7%,64.6%,60.9%,58.8%,68.3%,31.8%
O=C1C=CC(=O)c2c1nc1n2CCCC1,39.2%,95%,29.8%,80%,24.6%,132%,72.5%,41.6%,93.3%,33.2%,63.2%,-71.2% (active),89.9%,96.5%,83.5%,95.8%,74.9%,84.8%,29.9%,–
